Compounds without any hit were thinned out: in the full panel of roughly 83,000, 20% have a hit.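 The endpoint reported here, percent growth, reads 100 for growth as untreated, 0 for no net growth and -100 for all cells dead.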 The source made the active and inactive calls. The calls were made as follows: active = growth percent below 10; inactive = the rest.
How the values were obtained:
Assay in all cases: NCI-60 one-dose screen, 48 h (100 = growth as untreated, 0 = no growth, -100 = all killed)
Settings in all cases: 10 µM unless noted
[1] = tested on: T-47D breast
[2] = tested on: BT-549 breast
[3] = tested on: MDA-MB-435 melanoma
[4] = tested on: SW-620 colon
[5] = tested on: HCT-116 colon
[6] = tested on: HCC-2998 colon
[7] = tested on: KM12 colon
[8] = tested on: MCF7 breast

Measured: growth

O=C(Cn1c(-c2ccccc2)nc2cc(Cl)c(Cl)cc21)N=Nc1c(O)[nH]c2ccc(Cl)cc12
inactive: [1] 61.5% | [2] 56.2% | [3] 83.2% | [4] 81.9% | [5] 53.4% | [6] 86% | [7] 73.8%

COc1c(N2CC3CCCNC3C2)c(F)cc2c(=O)c(C(=O)N/N=C/c3c[nH]c4ccccc34)cn(C3CC3)c12 (stereo not drawn)
inactive: [1] 116% | [2] 100% | [3] 105% | [4] 90.7% | [5] 56.7% | [6] 119% | [7] 98.7%

Cc1[nH]c(C(=O)Nc2ccccc2OCc2cccc(C(=O)N3CCC[C@@H](N)C3)c2)c(Cl)c1Cl
active: [1] -55.2% | [2] -89.4% | [3] -96.6% | [4] -75.9% | [5] -82.1% | [6] -92.5% | [7] -80%

COc1ccc2c(c1)c(CC(=O)[Se]CC(=O)O)c(C)n2C(=O)c1ccc(Cl)cc1
inactive: [1] 103% | [2] 122% | [3] 51.2% | [4] 113% | [5] 98.1% | [6] 119% | [7] 101%

NC(N)=Nc1ccc(Oc2cccc(Nc3ccc(Br)c(C(F)(F)F)c3)c2)cn1
active: [2] -2.65% | [3] -89.1% | [8] -56.8% | [5] -64.8% | [6] -85.6% | [7] -72.5%
inactive: [1] 12.9%

NS(=O)(=O)c1ccc(Nc2nc(N/N=C/c3ccc(Cl)cc3)nc(Nc3ccccc3)n2)cc1
inactive: [1] 44.8% | [2] 74.9% | [3] 57.7% | [4] 101% | [5] 44.3% | [6] 76.4% | [7] 63.3%

COc1cc(OC)c(/C=C/S(=O)(=O)Cc2ccc(OC)c(NCC(=O)NO)c2)c(OC)c1
inactive: [1] 74.3% | [2] 11.6% | [4] 28.3% | [6] 14.2%
active: [3] -8.04% | [5] 3.2% | [7] 4.53%

CS(=O)(=O)Nc1cc(-c2ccc3ncc(C#N)c(N[C@H](CO)c4ccccc4)c3c2)cnc1Cl
inactive: [1] 28.3% | [2] 33.9% | [3] 47.2% | [8] 17.7% | [5] 25.7% | [6] 42.1% | [7] 70.2%

O=C(CN1CCN(c2cc(=O)n(-c3ccccc3)c3ccccc23)CC1)Nc1ccc(F)cc1
inactive: [1] 30.2% | [2] 59.1% | [3] 65.4% | [8] 37.9% | [5] 58.7% | [6] 94.4% | [7] 72.9%

CCNC(=O)N1CCc2cc(OC)c(OCCc3ccc(OC)cc3)cc2C1c1ccc([N+](=O)[O-])cc1C (stereo not drawn)
active: [5] 8.8%
inactive: [1] 53% | [2] 20.1% | [3] 14.5% | [8] 18.4% | [6] 14.5% | [7] 18.6%

COc1cc(-c2nnc(SCc3ccc(O)c4ncccc34)n2-c2ccccc2)cc(OC)c1OC
active: [1] -0.917% | [8] 2.01% | [5] 5.72%
inactive: [2] 12.8% | [3] 10.8% | [6] 22.1% | [7] 14%

CCN1CCN(C(=O)[C@]23CCC(C)(C)C[C@H]2C2=CC[C@@H]4[C@@]5(C)Cc6c([nH]c7ccccc67)C(C)(C)[C@@H]5CC[C@@]4(C)[C@]2(C)CC3)CC1
inactive: [1] 72.6% | [2] 101% | [3] 91.4% | [4] 98.1% | [5] 77.7% | [6] 106% | [7] 86.2%

CCNC(=O)N1CCc2cc(OC)c(OCCc3ccc(OC)c(N)c3)cc2C1c1cc(C)c(C)cc1C (stereo not drawn)
inactive: [1] 52.6% | [2] 25.6% | [3] 17.2% | [4] 15.7% | [5] 17.3% | [6] 49.2% | [7] 33.8%

CCOC(=O)c1c(Nc2ccccc2)nn2c(-c3ccc(Cl)cc3)ccnc12
inactive: [1] 64.2% | [2] 103% | [3] 84.2% | [4] 84.2% | [5] 61.1% | [6] 91% | [7] 89.1%

O=C(Nc1nc2ccc([N+](=O)[O-])cc2s1)Nc1ccccc1Cl
inactive: [2] 36.9% | [3] 19.6% | [4] 46.1% | [5] 21.4% | [6] 47.6% | [7] 26.4%
active: [1] -0.208%

COC(=O)C(Cc1ccccc1)Nc1nc(NC(Cc2ccccc2)C(=O)OC)nc(N2CCOCC2)n1 (stereo not drawn)
inactive: [1] 101% | [2] 112% | [3] 105% | [8] 97.8% | [5] 99.2% | [6] 110% | [7] 99.7%

Nc1nc(-c2cccc([N+](=O)[O-])c2)c(N=Nc2ccc(Br)cc2)s1
active: [1] -26.9% | [2] -29.6% | [3] 0.572% | [8] 7.63% | [5] -76.6% | [6] -31.6%
inactive: [7] 15.4%

Cc1ccc(-c2cc3nc(C(Cl)Cl)nc(C)n3n2)cc1
inactive: [1] 94.6% | [2] 115% | [3] 110% | [8] 88.3% | [5] 108% | [6] 115% | [7] 99.1%

NC(N)=Nc1ccc(Oc2cccc(Nc3ccc(Br)c(C(F)(F)F)c3)c2)cc1
inactive: [1] 22.4% | [2] 42.7%
active: [3] 8.6% | [4] -31% | [5] -25% | [6] -28.1% | [7] -27.2%

N#Cc1c(NC(=O)c2cccc(C(F)(F)F)c2F)sc2c1CCC(=O)C2
active: [1] -3.25% | [2] -22.7% | [3] -30.5% | [8] 2.17% | [5] -50.9% | [6] -29.6% | [7] -42.7%

CC(=O)C1=C(C)NC(NNC(N)=S)=NC1c1ccccc1 (stereo not drawn)
inactive: [1] 103% | [2] 92.2% | [3] 99.2% | [8] 101% | [5] 94.9% | [6] 103% | [7] 102%

Brc1ccccc1/C=N/Nc1nc(N/N=C/c2ccccc2Br)nc(N2CCOCC2)n1
inactive: [1] 79% | [2] 107% | [3] 97.7% | [8] 85.2% | [5] 97.5% | [6] 70.9% | [7] 89.1%

Cc1ccc(CSc2nc(-c3ccc(Cl)cc3)c(C#N)c(N3CCNCC3)n2)cc1
inactive: [1] 88.8% | [2] 91% | [3] 81.2% | [4] 83% | [5] 66.9% | [6] 87.2% | [7] 84.7%

N#Cc1c(-c2cccs2)cc(-c2cnccn2)nc1SCC(=O)Nc1ccc(Br)cc1
inactive: [1] 96.2% | [2] 65.4% | [3] 74.4% | [8] 66.6% | [5] 69% | [6] 99.7% | [7] 97.7%

CNC(=O)c1cc(-c2ccc(NS(=O)(=O)c3ccc(C)cc3)cc2)nc2cccnc12
inactive: [1] 98% | [2] 110% | [3] 109% | [8] 72.9% | [5] 111% | [6] 108% | [7] 101%

CC(=O)c1cc(C(=O)c2ccc(Br)cc2)n2cc(C)cc(C)c12
inactive: [1] 78.8% | [2] 79% | [3] 97.7% | [8] 85.3% | [5] 85.7% | [6] 82.6% | [7] 97.5%

CS(=O)(=O)Nc1cc(-c2ccc3ncc(C#N)c(NCc4ccccc4O)c3c2)cnc1Cl
inactive: [1] 13% | [7] 10%
active: [2] -10% | [3] 5.99% | [4] 9.16% | [5] 2.58% | [6] -1.75%

COc1ccc(NC(=O)Nc2ccc3c(ccn3C(=O)c3cccc(F)c3)c2)cc1
inactive: [1] 75.9% | [2] 76.2% | [3] 74.9% | [8] 60.4% | [5] 45.8% | [6] 86.8% | [7] 53%

CCOc1ccccc1NC1=C(Cl)C(=O)c2nc(C)ccc2C1=O
inactive: [2] 44.4% | [6] 20.3% | [7] 60.8%
active: [1] -40% | [3] -85.7% | [8] -59.7% | [5] -79.4%

O=C(NNc1nc2cc(F)c(F)cc2n2c(CN3CC4CNCC4C3)ccc12)c1cnccn1 (stereo not drawn)
inactive: [1] 20.8% | [2] 28.7% | [3] 25.3% | [8] 10.9% | [5] 14.8% | [6] 31.7% | [7] 15.4%

O=C(CN1CCN(c2cc(=O)n(-c3ccccc3)c3ccccc23)CC1)Nc1cccc(C(F)(F)F)c1
inactive: [1] 19.7% | [2] 66.6% | [3] 61.4% | [4] 75% | [5] 42.6% | [6] 84.8% | [7] 65.1%

CCCn1cnc2c(c1=N)C(c1ccc(OC)cc1)c1sc3c(CC)cccc3c1O2 (stereo not drawn)
active: [3] -44.5% | [5] 9.7%
inactive: [1] 27.9% | [2] 33.3% | [8] 18.4% | [6] 19.2% | [7] 16.8%

NC/C(=C/F)COc1ccc2nc(NCc3cccnc3)oc2c1
inactive: [1] 103% | [3] 102% | [4] 96.7% | [8] 89.3% | [5] 96.4% | [6] 117% | [7] 103%

Cc1cccc(/C=C/C(=O)Nc2ncc(Cc3cccc(C)c3)s2)c1
active: [3] -70.2% | [7] 6.43%
inactive: [1] 32.7% | [4] 16.8% | [8] 15.1% | [5] 23.1% | [6] 34.8%

From PubChem BioAssay (NCI)
